Here are results for 13 compounds from PubChem BioAssay (Tox21).

Where “and” joins values, the source holds several entries; their conditions need not be identical. Identical values can stand only once. Inconclusive results are not listed. More than one record can exist for a structure, and the calls need not agree. Calls of active or inactive are those of the source. Unless noted, calls follow the shape of the dose curve; as a rule, active = well fitted curve in the direction sought with a large enough effect in the repeat runs; inconclusive = weak or mixed curves; inactive = no such curve, though single readings can be large; an effect the other way counts as inactive or inconclusive.

Assay [1] has as its target Thyrotropin receptor (Homo sapiens) (UniProt P16473). The experiment in a line: qHTS assay to identify small molecule agonists of the thyroid stimulating hormone receptor (TSHR) signaling pathway (AID 1224843; calls by dose curve; also: nearly all actives have a fitted effect of over 45% in size; also: potency is read from the fitted curve at half-maximal effect). Summed up: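 TSHR-HEK293 cells in agonist mode, 30 min room-temperature step, then cAMP measured by competitive HTRF (cAMP-d2 with anti-cAMP cryptate) after 1 h at room temperature. Tested at 15 concentrations in triplicate.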
A general note: Quantitative high-throughput screening tests each substance at several concentrations.

The nature of assay [2]: qHTS assay to identify small molecule agonists of H2AX (AID 1224845; active = well fitted activation curve with a large enough effect in the signal ratio in the repeat runs, not every such curve was filed as active; the % refers to the signal ratio; also: potency is read from the fitted curve at half-maximal effect). Summed up: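 Wild-type CHO-K1 cells, plated overnight, exposed 3hr at 37C to 15 concentrations (0.76% DMSO final). Lysed, then HTRF anti-pH2AX (S139) cryptate and anti-H2AX-d2 antibodies, 24 hr room temperature; 665/620 nm emission read.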
Assay [3] can be described thus: qHTS assay to identify small molecule agonists of the hypoxia (HIF-1) signaling pathway (AID 1224846; active = well fitted activation curve with a large enough effect in the signal ratio in the repeat runs, not every such curve was filed as active; the % refers to the signal ratio). Summed up:
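Measured by blue/green FRET after loading CCF4-AM: beta-lactamase expressed from a hypoxia response element in ME-180 cells. Test agents were delivered in DMSO and left 17 hrs; cells had been plated 5 hrs earlier in low-serum (0.5% dialyzed FBS) medium.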

The nature of assay [4]: qHTS assay to identify small molecule agonists of H2AX - cell viability counter screen (AID 1224847; calls by dose curve; also: nearly all actives have a fitted effect of over 30% in size; also: potency is read from the fitted curve at half-maximal effect). A digest of the protocol:
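After overnight plating of 1000 CHO-K1 cells per well, a 15-concentration compound series was applied for 3 hr at 37C. Luminescence from CellTiter-Glo, read following 30 min at room temperature, reflected cell viability.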

Assay [5] is described as follows: qHTS assay to identify small molecule antagonists of the estrogen related receptor (ERR) signaling pathway from Tox21 library (AID 1224848). Also: nearly all actives have a fitted effect of over 50% in size. Also: potency is read from the fitted curve at half-maximal effect. A digest of the protocol:
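ERR reporter cell line (from NTP) seeded 2,000 cells/well, rested 6 h at 37 C/5% CO2, then pin-dosed with compounds in DMSO. After 18 h at 37 C, ONE-Glo added; luminescence read after 30 min at room temperature.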

Assay [6] can be described thus: qHTS assay to identify small molecule agonists of the estrogen related receptor (ERR) signaling pathway from Tox21 library (AID 1224849; calls by dose curve; also: nearly all actives have a fitted effect of over 15% in size). The settings on record: ERR reporter cell line, ONE-Glo luciferase, 18 h; at 92.4 µM (top of the series). Summed up:
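We plated ERR reporter cells, waited 6 h, added compounds in DMSO by pin tool and incubated them 18 h at 37 C. ONE-Glo was then added and luminescence read after 30 min.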

Assay [7] in a line: qHTS RealTime-Glo MT Cell Viability Assay in HepG2 cells - 24 hour (AID 1224867). Also: nearly all actives have a fitted effect of over 50% in size. Summed up:
(§1)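 Cells + NanoLuc/prosubstrate dispensed (600 cells/well) → 5 h at 37 C/5% CO2 → compounds in DMSO transferred → 40 h incubation at 37 C, luminescence read at 0, 8, 16, 24, 32, 40 h.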

The nature of assay [8]: qHTS RealTime-Glo MT Cell Viability Assay in HEK293 cells - 32 hour (AID 1224868). Also: nearly all actives have a fitted effect of over 50% in size. Also: potency is read from the fitted curve at half-maximal effect. Summed up: (§2)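 Tox21 10K qHTS, HEK293, 600 cells/well, RealTime-Glo reagent co-dispensed with cells; 5 h preincubation, compound by pintool, 37 C, luminescence at 0–40 h.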
Assay [9] in a line: A CellTox Green Cytotoxicity Assay to monitor cytotoxicity in HEK293 cells - 0 hour (AID 1224869). Also: nearly all actives have a fitted effect of over 50% in size. Summed up:
(§3)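 Each value comes from one timepoint of a single continuous run in which HEK293 cells with CellTox Green were exposed to compound for up to 40 h at 37 C, dye fluorescence rising with cell death.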

The nature of assay [10]: qHTS RealTime-Glo MT Cell Viability Assay in HepG2 cells - 40 hour (AID 1224870). Also: nearly all actives have a fitted effect of over 50% in size. A digest of the protocol: (§4)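 HepG2 cells (600/well) mixed with RealTime-Glo MT reagent, settled 5 h at 37 C/5% CO2 before compound addition. Nonlytic NanoLuc luminescence from viable-cell prosubstrate reduction read repeatedly during 40 h treatment at 37 C.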
Assay [11] can be described thus: qHTS RealTime-Glo MT Cell Viability Assay in HEK293 cells - 16 hour (AID 1224872). Also: nearly all actives have a fitted effect of over 50% in size. Also: potency is read from the fitted curve at half-maximal effect. Summed up:
as §2

Assay [12] is described as follows: qHTS RealTime-Glo MT Cell Viability Assay in HEK293 cells - 40 hour (AID 1224874). Also: nearly all actives have a fitted effect of over 50% in size. Also: potency is read from the fitted curve at half-maximal effect. The settings on record: RealTime-Glo luminescence; max response: stronger effect = lower value. A digest of the protocol:
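qHTS format; HEK293 cells with NanoLuc/prosubstrate reagent, 37 C/5% CO2 for 5 h pre-dosing; compounds 23 nL in DMSO; luminescence at each time point reflects viable cells.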

The nature of assay [13]: A CellTox Green Cytotoxicity Assay to monitor cytotoxicity in HEK293 cells - 24 hour (AID 1224875). Also: nearly all actives have a fitted effect of over 45% in size. A digest of the protocol:
as §3

Assay [14] can be described thus: A CellTox Green Cytotoxicity Assay to monitor cytotoxicity in HepG2 cells - 16 hour (AID 1224876). Also: nearly all actives have a fitted effect of over 45% in size. Summed up:
(§5)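 Continuous culture of HepG2 cells with a membrane-impermeant DNA dye; rising fluorescence marks dead cells. Compound exposure lasted up to 40 h at 37 C, with reads every 8 h from 0 h.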

Assay [15] is described as follows: qHTS RealTime-Glo MT Cell Viability Assay in HepG2 cells - 32 hour (AID 1224877). Also: nearly all actives have a fitted effect of over 55% in size. A digest of the protocol:
as §1

Assay [16] is described as follows: A CellTox Green Cytotoxicity Assay to monitor cytotoxicity in HepG2 cells - 24 hour (AID 1224878). Also: nearly all actives have a fitted effect of over 45% in size. Summed up: as §5
A short description of assay [17]: A CellTox Green Cytotoxicity Assay to monitor cytotoxicity in HepG2 cells - 40 hour (AID 1224879). Also: nearly all actives have a fitted effect of over 40% in size. Also: potency is read from the fitted curve at half-maximal effect. A digest of the protocol: as §5
A short description of assay [18]: qHTS assay to identify small molecule agonists of the hypoxia (HIF-1) signaling pathway - cell viability counter screen (AID 1224844; calls by dose curve; also: nearly all actives have a fitted effect of over 50% in size; also: potency is read from the fitted curve at half-maximal effect). Summed up: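 Luminescent ATP content (CellTiter-Glo, 30 min, room temperature) served as the viability measure in HRE-bla ME-180 cells exposed to compounds for 17 hrs in low-serum medium (0.5% dialyzed FBS).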
Assay [19] is described as follows: A CellTox Green Cytotoxicity Assay to monitor cytotoxicity in HEK293 cells - 40 hour (AID 1224871). Also: nearly all actives have a fitted effect of over 45% in size. A digest of the protocol:
as §3

The nature of assay [20]: qHTS RealTime-Glo MT Cell Viability Assay in HepG2 cells - 8 hour (AID 1224873). Also: nearly all actives have a fitted effect of over 55% in size. A digest of the protocol:
as §4
% is scaled to controls: 0 for no effect and ±100 for the full control effect.

Sequence of Thyrotropin receptor (Homo sapiens) (P16473 whole entry, looked up): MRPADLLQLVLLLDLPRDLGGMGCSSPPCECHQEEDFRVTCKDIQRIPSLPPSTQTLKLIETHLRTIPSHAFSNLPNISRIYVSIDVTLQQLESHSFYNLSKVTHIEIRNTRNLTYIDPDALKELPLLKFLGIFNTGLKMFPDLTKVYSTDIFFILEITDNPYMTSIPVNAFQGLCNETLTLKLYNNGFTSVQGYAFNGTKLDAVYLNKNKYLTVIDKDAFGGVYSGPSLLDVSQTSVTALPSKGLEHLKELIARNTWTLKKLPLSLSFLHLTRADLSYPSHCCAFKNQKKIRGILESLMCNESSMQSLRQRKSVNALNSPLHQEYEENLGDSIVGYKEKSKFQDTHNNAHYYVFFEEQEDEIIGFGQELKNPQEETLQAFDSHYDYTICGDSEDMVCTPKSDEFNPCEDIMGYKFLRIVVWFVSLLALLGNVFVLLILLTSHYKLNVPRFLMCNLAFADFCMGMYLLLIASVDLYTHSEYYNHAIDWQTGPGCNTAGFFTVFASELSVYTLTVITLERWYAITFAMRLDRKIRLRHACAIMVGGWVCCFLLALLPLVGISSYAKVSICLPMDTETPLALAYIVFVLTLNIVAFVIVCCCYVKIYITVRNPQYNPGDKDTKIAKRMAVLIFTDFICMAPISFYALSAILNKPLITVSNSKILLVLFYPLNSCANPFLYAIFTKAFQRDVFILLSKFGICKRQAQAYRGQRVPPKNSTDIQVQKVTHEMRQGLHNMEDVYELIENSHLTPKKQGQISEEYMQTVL

For `CCC(CC)Nc1c([N+](=O)[O-])cc(C)c(C)c1[N+](=O)[O-]`, the Potency result in assay [1], in [2], in assay [4], in [5], in assay [7] and in assay [8] was “inactive” in each case. The Potency result in assay [9], in [10], in assay [11], in assay [13], in assay [14] and in assay [15] was “inactive” each time. Also, the Potency entry in assay [16] and in [17] was “inactive” each time. Besides, the result in assay [3] was inactive. Also, in assay [6], the activity change, positive = activation was -5.44% (inactive) and 8% (inactive). In addition, the max response in assay [12] was 7.22% (inactive).

As to `CCOCN(C(=O)CCl)c1c(C)cccc1CC`, the Potency in assay [1] is 8.15 µM (active) and inactive; in assay [18], 51.9 µM (active); in [5] it was 23 µM (active) and 27.3 µM (active). The result in [3] was inactive. Further, in assay [6], the activity change, positive = activation was -61% (inactive) and -71.1% (inactive). The Potency result in assay [7], in assay [8], in [9], in assay [10], in assay [19] and in assay [11] was “inactive” throughout. The Potency entry in [13], in [14], in [15], in [16] and in assay [17] was “inactive” each time. The max response in [12] was -23.6% (inactive) and -0.0681% (inactive).

For the compound `O=[N+]([O-])c1ccc(O)c([N+](=O)[O-])c1`, the Potency entry in assay [1], in assay [18], in assay [7], in assay [8], in assay [9] and in assay [10] was “inactive” in each case. The Potency result in [19], in assay [11], in assay [20], in assay [14], in assay [15] and in assay [16] was “inactive” throughout. Moreover, the Potency result in [17] was “inactive”. Besides, in assay [3], the outcome was inactive. In addition, in assay [5], the Potency was 21.8 µM (active) and 21.7 µM (active). For the same compound, the activity change, positive = activation in [6] was -36.7% (inactive) and -43.4% (inactive).

For the compound `C=CCN(CC=C)C(=O)C(Cl)Cl`, the Potency result in assay [1], in [18], in assay [7], in [8], in assay [9] and in assay [10] was “inactive” in each case. The Potency entry in [19], in assay [11], in [13], in assay [14], in assay [15] and in assay [16] was “inactive” in each case. Moreover, the Potency entry in assay [17] was “inactive”. In addition, the call in [3] was inactive. In assay [12], the max response is 8.06% (inactive) and -1.16% (inactive).

In the case of `C#CCOS(=O)OC1CCCCC1Oc1ccc(C(C)(C)C)cc1` (stereo not drawn), the Potency in assay [1] is 12.2 µM (active) and 24.3 µM (active); in assay [18], 43.6 µM (active); in assay [4], 4.5 µM (active); in assay [5] it was 1.37 µM (active) and 1.54 µM (active); in [8], 13.8 µM (active) and 19.5 µM (active); in assay [11] it was 17.4 µM (active) and 19.5 µM (active). Moreover, in assay [12], the Potency was 7.77 µM (active) and 21.9 µM (active). The activity change, positive = activation in assay [6] is -66% (inactive) and -59.3% (inactive). Moreover, the Potency result in assay [9], in assay [10], in assay [13], in [14], in assay [16] and in assay [17] was “inactive” in each case.

Take `CCOc1cc(C=O)ccc1O`: the Potency result in assay [1], in assay [18], in assay [4], in assay [7], in [8] and in assay [9] was “inactive” throughout. For the same compound, the Potency entry in assay [10], in assay [11], in [20], in [13], in [14] and in assay [15] was “inactive” each time. In addition, the Potency result in [16] and in assay [17] was “inactive” throughout. The outcome in assay [3] was inactive.

As for `CCCCN(CCCC)N=O`, the Potency entry in assay [1], in assay [2], in assay [7], in [8], in [9] and in [10] was “inactive” in each case. In addition, the Potency entry in assay [19], in assay [11], in assay [20], in assay [13], in assay [14] and in assay [15] was “inactive” each time. The Potency result in assay [16] and in [17] was “inactive” each time. Also, the call in assay [3] was inactive. The max response in assay [12] was -0.0622% (inactive) and 14.1% (inactive).

As to `c1nc[nH]n1`, the Potency result in assay [1], in assay [18], in [5], in assay [7], in assay [8] and in assay [9] was “inactive” in each case. The Potency result in assay [10], in assay [11], in assay [20], in assay [13], in assay [14] and in assay [15] was “inactive” each time. Further, the Potency result in [16] and in assay [17] was “inactive” each time. Also, in [3], the compound was classed as inactive. In addition, the activity change, positive = activation in [6] is 1.27% (inactive) and 6.15% (inactive). Further, in assay [12], the max response was -1.48% (inactive) and 17.9% (inactive).

`Cc1ccccc1[N+](=O)[O-]`: the Potency result in [1], in assay [2], in assay [4], in [7], in [8] and in [9] was “inactive” each time. Further, the Potency entry in assay [10], in [19], in assay [11], in assay [13], in assay [14] and in assay [15] was “inactive” each time. Also, the Potency result in assay [16] and in assay [17] was “inactive” each time. Further, the call in assay [3] was inactive.

Take `Cc1ccc(OP(=O)(Oc2ccc(C)cc2)Oc2ccc(C)cc2)cc1`: the Potency is 12.2 µM (active) and 30.6 µM (active) in assay [1]; 4.36 µM (active) and inactive in assay [17]. Besides, the Potency result in assay [2], in assay [5], in assay [7], in assay [8], in [9] and in assay [10] was “inactive” in each case. Further, the Potency result in assay [11], in assay [20], in [13], in assay [14], in [15] and in assay [16] was “inactive” each time. The compound was called inactive in assay [3]. In assay [6], the activity change, positive = activation was -19.4% (inactive) and -4.77% (inactive). Further, the max response in assay [12] was -19.7% (inactive).

For `c1cc(OCC2CO2)ccc1Cc1ccc(OCC2CO2)cc1` (stereo not drawn), the Potency result in assay [1], in assay [2], in assay [4], in assay [7], in [8] and in assay [9] was “inactive” each time. Besides, the Potency entry in assay [10], in assay [19], in assay [11], in assay [13], in [14] and in assay [15] was “inactive” throughout. The Potency result in [16] and in [17] was “inactive” throughout. For the same compound, the max response in assay [12] is -28.4% (inactive).

With `O=C(O)CC[N+](=O)[O-]`, the Potency entry in assay [18], in assay [7], in [8], in assay [9], in [10] and in [19] was “inactive” throughout. The Potency entry in assay [11], in assay [13], in assay [14], in assay [15], in [16] and in assay [17] was “inactive” in each case.

With `N[C@@H](Cc1ccc(N(CCCl)CCCl)cc1)C(=O)O`, the Potency entry in assay [1], in assay [4], in assay [7], in assay [9], in [10] and in assay [19] was “inactive” in each case. Also, the Potency entry in assay [11], in assay [13], in assay [14] and in [15] was “inactive” throughout. Moreover, the Potency in assay [2] was 38.4 µM (active) and 43.8 µM (active); in assay [8], 5.27 µM (active).
